p53ts 39C kill = p53ts cell cytotoxicity, nonpermissive temperature | 130,000 tested, 1.5% active | Potency, µM (series often up to 46.1 µM), for the others: at the highest dose activity change, negative = cell killing, hits mostly cytotoxic | H1299-p53A138V viability at 39C, ATP luminescence, 24 h | AID 902; further: on the % scale 0 is the no-effect control and ±100 the full control effect; nearly all actives have a fitted effect of over 55% in size
Imprint erasure = genomic imprint erasure induction. mouse ES Peg3-LacZ reporter, beta-gal luminescence, 40 h. Potency, µM (series often up to 60.7 µM), for the others: at the top dose activity change, positive = activation, hits mostly activators. 110,000 tested, 0.02% active. AID 1948
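Imprint erasure is scored as LacZ activity from the silenced maternal Peg3 allele in feeder-free female ES cells cultured 40 h with LIF. Luminescence is normalized to in-plate negative controls and fitted to the Hill equation.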
p53ts 32C tox = cytotoxicity in p53ts cells at permissive temperature; 130,000 tested, 0.93% active; H1299-p53A138V at 32C, ATP luminescence viability, 24 h; AID 924; Potency, µM (series often up to 46.1 µM), without a hit: at the top dose activity change, negative = cytotoxicity, actives largely listed as cytotoxic;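 further: 0% = DMSO and -100% = full killing by reference compound; nearly all actives have a fitted effect of over 55% in size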
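ATP-content luminescence (ATPlite) read-out after 24 h compound exposure at 32C in H1299-p53A138V cells (600/well). Tested up to 46 uM. Normalized to DMSO (0%) and 100 uM tamoxifen (100% killing); Hill-fit AC50.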
IkB sig inh = IkB pathway inhibition in ABC-DLBCL cells; ABC-DLBCL IkBa-CBG/CBR dual luciferase ratio, 4 h; response scale: scaled: untreated 0%, proteasome inhibitor 100%; Potency, µM (top dose mostly 57.1 µM), for inactives: top-dose IkBa stabilization activation; 110,000 tested, 0.04% active; active means well fitted curve in the direction sought with a large enough effect in the signal ratio, not every such curve was filed as active; inconclusive means small, poorly fitted or top-dose-only effect, or a change in a side signal; the % refers to the signal ratio;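 further: the direction sought is a rising ratio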
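In this assay, an IκBα–CBG68 fusion accumulates when IKK-driven degradation is blocked; native CBR normalizes for cell number. OCI-Ly3 cells were treated 4 h with compound and doxycycline, then green and red light read after Chroma-Glo addition.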
Active calls of the source: *; ? = inconclusive; / = no result given; [ ] = dose if it differs, or a comment. Sampled rows, rich in hits. Any-hit rate of the full collection: about 1.8%. Unless noted, the call rests on the fitted dose curve; in most records, active means well fitted curve in the direction sought with a large enough effect; inconclusive means small, poorly fitted or top-dose-only effect, or another doubt; inactive means no such curve, though single readings can be large; an effect the other way counts as inactive or inconclusive. Potency means the concentration at half of the fitted maximal effect.

SMILES | p53ts 39C kill | Imprint erasure | p53ts 32C tox | IkB sig inh
c1cncc(Nc2nc(-c3cccnc3)cs2)c1 | 2.2% | -15.1% | 8.8% | -9.1%
COc1ccc(Nc2c3c(nc4ccc(NC(=O)/C=C/c5cccc(OC)c5OC)cc24)CCCC3)cc1OC | 10µM* | -34.2%[10.9 µM] | 10µM* | ?
CCN(CC)S(=O)(=O)c1nnc(NC(=O)COc2ccccc2)s1 | -4.6% | -5.9%[10.9 µM] | -4.0% | -0.8%
O=C(Nc1nnc(-c2ccccc2Cl)o1)c1ccco1 | 10µM* | -28.6% | 12.6µM* | ?
CCc1nnc2c(NCc3ccccc3OC)nc3ccccc3n12 | -18.2% | 3.6%[10.9 µM] | 3.2% | ?
COc1ccc(OC)c(CNC(=O)c2cc(-c3ccc(Cl)s3)nc3ccccc23)c1 | -6.9% | -6.3%[10.9 µM] | 1.5% | ?
c1csc(CNc2ccnc(-c3ccc4c(c3)OCO4)n2)c1 | 10µM* | -14.3% | 12.6µM* | 2.3%[11.4 µM]
CC[C@H](C)C(=O)O[C@@H]1CCC=C2C=C[C@H](C)[C@@H](CC[C@H]3C[C@@H](O)CC(=O)O3)[C@H]21 | / | / | / | 2.2%
COc1cc(NC(=O)CSc2nc(-c3cccs3)cc(C(F)(F)F)n2)cc(OC)c1OC | -8.1% | -15.1%[10.9 µM] | 8.6% | 5.5%
O=C(NCc1ccccc1Cl)C1CCC(CNS(=O)(=O)c2ccc(Br)s2)CC1 (stereo not drawn) | 12.6µM* | -12.9%[10.9 µM] | ? | 0.0%
Cc1ccc(C)c(NS(=O)(=O)c2cc(C(=O)O)ccc2Cl)c1 | 4.5% | / | 7.7% | /
COc1ccc(NC(=O)c2ccc(-c3ccc(-c4noc(C)n4)cc3C)cc2)cc1OCCN(C)C | 7.94µM* | -33.9% | 25.1µM* | ?
COc1ccc(-c2noc(-c3cccc(OC)c3OC)n2)cc1 | ? | -3.4%[10.9 µM] | 12.6µM* | ?
Cc1ccc(C(=O)C2CCNCC2)cc1 | -7.0% | -48.1% | -9.2% | -4.0%
C/C(N=NC(=[SH+])SCc1ccccc1)=C1\C=CC=CN1.[Cl][Cu] | / | -51.3%[10.9 µM] | / | /
COc1ccc(NC(=O)CCS(=O)(=O)c2nc(-c3cccs3)cc(C(F)(F)F)n2)cc1OC | 3.98µM* | -10.3%[10.9 µM] | ? | ?
CC(C)(C)c1ccc(OC2C(O)COC2/C=C/C#Cc2ccccc2)cc1 (stereo not drawn) | -3.1%[9.22 µM] | / | -2.2%[9.22 µM] | /
COCCNc1nc(-c2ccc(C(=O)N(C)C)cc2)nc2ccccc12 | ? | -14.1% | ? | -0.5%[11.4 µM]
CC(=O)NCCNc1nc(-c2ccc(N(C)C)cc2)nc2ccccc12 | 12.6µM* | ? | ? | -7.0%[11.4 µM]
O=C(CSc1nnc(-c2ccccc2)o1)Nc1ccccc1F | 10µM* | -92.9% | 12.6µM* | ?
CCC/C=C(\CCC)C(NS(=O)(=O)CC12CCC(CC1=O)C2(C)C)c1ccc(C(=O)OC)cc1 (stereo not drawn) | -11.9% | -20.6% | -4.3% | /
CCOC(=O)c1cnc2ccc(C)cc2c1Nc1ccc(N(CC)CC)cc1 | 12.6µM* | -12.9%[10.9 µM] | -6.7% | ?
COc1ccc(-n2c(C)cc(/C=N/Nc3nnc(C)n3N)c2C)cc1 | 10µM* | / | ? | /
CCOc1ccc(-c2cn3c(n2)sc2cc(C(=O)NC(C)C45CC6CC(CC(C6)C4)C5)ccc23)cc1 (stereo not drawn) | 3.8% | 5.2%[10.9 µM] | -1.4% | 5.4%
COc1ccc(Br)cc1CNC(=O)c1cc2n(n1)CCCN(Cc1ccc(C)cc1)C2=O | -14.4% | -9.5%[10.9 µM] | 14.5% | ?
CCn1c(=NC(=O)c2ccc3c(c2)OCCO3)sc2c(C)ccc(OC)c21 | 10µM* | -14.2%[10.9 µM] | -16.5% | -2.0%
CCOC(=O)c1cccc(NC(=O)c2cc3ccccn3n2)c1 | 12.6µM* | -16.5%[10.9 µM] | 10µM* | ?
O=C(Nc1ccc(NC(=O)c2ccco2)nc1)c1ccccn1 | 12.6µM* | -90.0% | 12.6µM* | ?
CCS(=O)(=O)c1ncc(Cl)c(C(=O)NCc2ccc(OC)cc2)n1 | ? | -27.1%[10.9 µM] | ? | ?
Cc1ccc(CN2COc3c(Cl)cc4c(-c5ccccc5)cc(=O)oc4c3C2)cc1 | -7.6% | -5.5%[10.9 µM] | 5.6% | -1.3%
